In the OligoGym collection:

Biological target: ORC1
Assay: pooled miR-30 sensor sort-seq; sequence = guide strand
Conditions: shRNA
Also: reference of the scale not given here.

Sequence	sensor-assay potency score (higher = more potent)
TTTCGATCCAACAAGGGCCTGC	0.15
TTTGGTAGTGCAGTTTTCGATC	-0.734
TAAGAGAGTCCAGTCTCTCTGG	-0.254
TCTCGGTGGAACAACCTTCTGT	-0.225
TAGAGTCTGAAATCTCTGCTGC	0.498
TACAGCAGAAACATGCAGCCTC	0.436
TTGCACATAGACTTGGTGGGGC	0.793
TTTACTATTACCTAGAAACCGA	-0.315
TCAATCAACACAAACTGTCCAA	0.619
TAGAGGTCGCTTCATTCTGGGC	-1.24
TTTTCGAAGCTGCAATTCGGGT	-1.44
TCATTTTTCAGATTCGTCGGTA	0.261

Biological target: ORM2
Assay: as above
Conditions: shRNA

Sequence	sensor-assay potency score (higher = more potent)
TAGAAGCACTGGTTCTGGCGGG	-0.234
TACATGACATCTGACCTGGGAA	-0.156
ATCAAGGTCTTGGTGTCCCTAA	-0.929
TGGAGTTATAGAAGCACTGGTT	-0.607
TGTACATGACATCTGACCTGGG	0.548
TCATCGTCCAGGTAGGAACCAA	-0.639
TGGACATTCAGGTAACTGGAGT	-0.96
TTATCCTTTTTCCAGTCGGTGT	-1.32
TAAGGAACAGCAGGTGAGCAAC	-1.17
TTCTTCTCATCGTCCAGGTAGG	-0.591
GTGTACATGACATCTGACCTGG	-0.944
TTATAGAAGCACTGGTTCTGGC	-0.114
